Measured values published in PubChem BioAssay AID1159580 (chemical genetic matrix, 2015).
The campaign covered roughly 5,500 compounds. About 2,000 (36%) were called active. Not shown: some 18% with an inconclusive outcome. Cut-off read from the data, not from the text of the source: active = normalized growth mostly below about 0.91 (no sharp cut-off); inconclusive = no clear call, values can overlap the other calls; inactive = mostly above about 0.92. Some of the results follow.

Assay: chemical genetic growth profiling, strain panel (AID 1159580);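 note: tested at 20 µM; growth read once vehicle control cultures reached saturation at 30 °C; 1 = growth at the plate median or of vehicle wells; lower values mean less growth of the strain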
Settings: growth OD
[1] = S. cerevisiae deletion strains, locus YHR030C, strain SLT2, stronger effect = lower value

Measured: normalized growth

O=C(NNC(=S)Nc1ccc(Cl)cc1)c1ncc(C(F)(F)F)cc1Cl
inactive: S. cerevisiae deletion strains, locus YAR019C, strain CDC15, stronger effect = lower value 0.968 | S. cerevisiae deletion strains, locus YBL105C, strain PKC1, stronger effect = lower value 0.99 | S. cerevisiae deletion strains, locus YBR135W, strain CKS1, stronger effect = lower value 0.992 | S. cerevisiae deletion strains, locus YBR136W, strain MEC1, stronger effect = lower value 0.985 | S. cerevisiae deletion strains, locus YBR160W, strain CDC28, stronger effect = lower value 0.994 | S. cerevisiae deletion strains, locus YDL017W, strain CDC7, stronger effect = lower value 0.989 | S. cerevisiae deletion strains, locus YDL028C, strain MPS1, stronger effect = lower value 0.988 | S. cerevisiae deletion strains, locus YDL101C, strain DUN1, stronger effect = lower value 0.985 | S. cerevisiae deletion strains, locus YDL108W, strain KIN28, stronger effect = lower value 0.986 | S. cerevisiae deletion strains, locus YDL132W, strain cdc53, stronger effect = lower value 0.966 | S. cerevisiae deletion strains, locus YDL214C, strain PRR2, stronger effect = lower value 0.956 | S. cerevisiae deletion strains, locus YDR052C, strain DBF4, stronger effect = lower value 0.991 | S. cerevisiae deletion strains, locus YDR054C, strain cdc34, stronger effect = lower value 0.961 | S. cerevisiae deletion strains, locus YDR226W, strain ADK1, stronger effect = lower value 0.982 | S. cerevisiae deletion strains, locus YDR477W, strain SNF1, stronger effect = lower value 0.935 | S. cerevisiae deletion strains, locus YER123W, strain YCK3, stronger effect = lower value 0.863 | S. cerevisiae deletion strains, locus YER133W, strain GLC7, stronger effect = lower value 0.94 | S. cerevisiae deletion strains, locus YFL009W, strain cdc4, stronger effect = lower value 0.975 | S. cerevisiae deletion strains, locus YFL029C, strain CAK1, stronger effect = lower value 0.973 | S. cerevisiae deletion strains, locus YFR003C, strain YPI1, stronger effect = lower value 0.991 | S. cerevisiae deletion strains, locus YFR019W, strain FAB1, stronger effect = lower value 1 | S. cerevisiae deletion strains, locus YFR028C, strain CDC14, stronger effect = lower value 0.984 | S. cerevisiae deletion strains, locus YGR040W, strain KSS1, stronger effect = lower value 0.929 | S. cerevisiae deletion strains, locus YGR052W, strain FMP48, stronger effect = lower value 0.942 | S. cerevisiae deletion strains, locus YGR092W, strain DBF2, stronger effect = lower value 0.755 | [1] 0.901 | S. cerevisiae deletion strains, locus YHR079C, strain IRE1, stronger effect = lower value 0.768 | S. cerevisiae deletion strains, locus YHR082C, strain KSP1, stronger effect = lower value 1.08 | S. cerevisiae deletion strains, locus YHR205W, strain SCH9, stronger effect = lower value 0.981 | S. cerevisiae deletion strains, locus YIL147C, strain SLN1, stronger effect = lower value 0.972 | S. cerevisiae deletion strains, locus YJL095W, strain BCK1, stronger effect = lower value 0.791 | S. cerevisiae deletion strains, locus YJL128C, strain PBS2, stronger effect = lower value 0.971 | S. cerevisiae deletion strains, locus YJL157C, strain FAR1, stronger effect = lower value 0.912 | S. cerevisiae deletion strains, locus YJR016C, strain ILV3, stronger effect = lower value 0.974 | S. cerevisiae deletion strains, locus YJR066W, strain TOR1 (second series), stronger effect = lower value 0.885 | S. cerevisiae deletion strains, locus YJR066W, strain TOR1, stronger effect = lower value 1.01 | S. cerevisiae deletion strains, locus YKL048C, strain ELM1, stronger effect = lower value 0.986 | S. cerevisiae deletion strains, locus YKL067W, strain YNK1, stronger effect = lower value 0.95 | S. cerevisiae deletion strains, locus YKL101W, strain HSL1, stronger effect = lower value 0.926 | S. cerevisiae deletion strains, locus YKL193C, strain SDS22, stronger effect = lower value 0.984 | S. cerevisiae deletion strains, locus YKL203C, strain TOR2, stronger effect = lower value 1.01 | S. cerevisiae deletion strains, locus YLR113W, strain HOG1, stronger effect = lower value 0.886 | S. cerevisiae deletion strains, locus YLR133W, strain CKI1, stronger effect = lower value 0.932 | S. cerevisiae deletion strains, locus YLR403W, strain SFP1, stronger effect = lower value 0.91 | S. cerevisiae deletion strains, locus YML070W, strain DAK1, stronger effect = lower value 0.93 | S. cerevisiae deletion strains, locus YMR001C, strain CDC5, stronger effect = lower value 0.986 | S. cerevisiae deletion strains, locus YMR205C, strain PFK2 (second series), stronger effect = lower value 0.956 | S. cerevisiae deletion strains, locus YMR277W, strain FCP1, stronger effect = lower value 0.966 | S. cerevisiae deletion strains, locus YNL006W, strain LST8, stronger effect = lower value 0.991 | S. cerevisiae deletion strains, locus YNL020C, strain ARK1, stronger effect = lower value 0.929 | S. cerevisiae deletion strains, locus YNL161W, strain CBK1, stronger effect = lower value 0.981 | S. cerevisiae deletion strains, locus YNL183C, strain NPR1, stronger effect = lower value 0.854 | S. cerevisiae deletion strains, locus YNL207W, strain RIO2, stronger effect = lower value 0.973 | S. cerevisiae deletion strains, locus YNL222W, strain SSU72, stronger effect = lower value 0.979 | S. cerevisiae deletion strains, locus YNL307C, strain MCK1 (second series), stronger effect = lower value 0.912 | S. cerevisiae deletion strains, locus YOL078W, strain AVO1, stronger effect = lower value 0.972 | S. cerevisiae deletion strains, locus YOL136C, strain PFK27, stronger effect = lower value 0.939 | S. cerevisiae deletion strains, locus YOR061W, strain CKA2, stronger effect = lower value 0.925 | S. cerevisiae deletion strains, locus YOR119C, strain RIO1, stronger effect = lower value 0.962 | S. cerevisiae deletion strains, locus YOR231W, strain MKK1, stronger effect = lower value 0.843 | S. cerevisiae deletion strains, locus YOR329C, strain SCD5, stronger effect = lower value 0.99 | S. cerevisiae deletion strains, locus YPL031C, strain PHO85, stronger effect = lower value 0.901 | S. cerevisiae deletion strains, locus YPL153C, strain RAD53, stronger effect = lower value 0.882 | S. cerevisiae deletion strains, locus YPL204W, strain HRR25, stronger effect = lower value 0.86 | S. cerevisiae deletion strains, locus YPL209C, strain IPL1, stronger effect = lower value 0.992 | S. cerevisiae deletion strains, locus YPL256C, strain CLN2, stronger effect = lower value 0.875 | S. cerevisiae deletion strains, locus YPR025C, strain CCL1, stronger effect = lower value 0.98 | S. cerevisiae deletion strains, locus YPR106W, strain ISR1, stronger effect = lower value 0.987 | S. cerevisiae deletion strains, locus YPR111W, strain DBF20, stronger effect = lower value 0.987 | S. cerevisiae deletion strains, strain NNK1, stronger effect = lower value 0.995 | S. cerevisiae deletion strains, strain TSCII, stronger effect = lower value 0.968

Cc1nn(-c2ccccc2)nc1C(=O)NNC(=S)Nc1ccc(Cl)cc1
inactive: S. cerevisiae deletion strains, locus YAL013W, strain DEP1, stronger effect = lower value 0.957 | S. cerevisiae deletion strains, locus YBR229C, strain ROT2, stronger effect = lower value 0.983 | S. cerevisiae deletion strains, locus YCL061C, strain MRC1, stronger effect = lower value 1.04 | S. cerevisiae deletion strains, locus YGR078C, strain PAC10, stronger effect = lower value 0.991 | [1] 0.889 | S. cerevisiae deletion strains, locus YHR087W, strain rtc3, stronger effect = lower value 0.988 | S. cerevisiae deletion strains, locus YJL187C, strain SWE1, stronger effect = lower value 0.954 | S. cerevisiae deletion strains, locus YJR043C, strain POL32, stronger effect = lower value 0.985 | S. cerevisiae deletion strains, locus YLR058C, strain SHM2 (second series), stronger effect = lower value 1.01 | S. cerevisiae deletion strains, locus YLR085C, strain ARP6, stronger effect = lower value 0.82 | S. cerevisiae deletion strains, locus YLR262C, strain YPT6, stronger effect = lower value 0.858 | S. cerevisiae deletion strains, locus YML094W, strain GIM5, stronger effect = lower value 0.904 | S. cerevisiae deletion strains, locus YMR263W, strain SAP30, stronger effect = lower value 1.01 | S. cerevisiae deletion strains, locus YNL153C, strain GIM3, stronger effect = lower value 1.04 | S. cerevisiae deletion strains, locus YNL322C, strain KRE1, stronger effect = lower value 1.02 | S. cerevisiae deletion strains, locus YPL241C, strain CIN2, stronger effect = lower value 0.929 | S. cerevisiae deletion strains, locus YPR135W, strain CTF4, stronger effect = lower value 0.969
active: S. cerevisiae deletion strains, locus YEL061C, strain CIN8, stronger effect = lower value 0.866 | S. cerevisiae deletion strains, locus YJR075W, strain HOC1, stronger effect = lower value 1.33 [resistant] | S. cerevisiae deletion strains, locus YLR039C, strain RIC1, stronger effect = lower value 0.785 | S. cerevisiae deletion strains, locus YNL298W, strain CLA4 (second series), stronger effect = lower value 0.835 | S. cerevisiae deletion strains, locus YNR030W, strain Alg12, stronger effect = lower value 0.854 | S. cerevisiae deletion strains, locus YPL055C, strain LGE1, stronger effect = lower value 0.814 | S. cerevisiae strains, strain wild type, stronger effect = lower value 0.887
